LYPLA1 counter = blocks human lysophospholipase 1, a PME1 counter-screen | O75608 | recombinant LYPLA1, FP-Rh probe fluorescence polarization | inhibition, % at 5.9 µM | 0.16% of 320,000 active | AID 2174;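 active = inhibition above the mean of all tested compounds plus 3 SD, set per campaign, cut at about 14% in these data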;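 also: inhibitors block serine hydrolase probe labeling of LYPLA1 so polarization falls; 0% = enzyme with DMSO and 100% = wells lacking LYPLA1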
LYPLA2 inh = blocks human lysophospholipase 2, a PME1 counter-screen | O95372 | inhibition, % at 5.9 µM | recombinant LYPLA2, FP-Rh probe fluorescence polarization | 0.38% of 320,000 active;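 active = inhibition above the screen-wide mean plus 3 SD, limit set per campaign, cut at about 26% in these data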;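 also: 0% = LYPLA2 with DMSO and 100% = wells lacking LYPLA2 enzyme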
PME-1 primary = blocks human protein phosphatase methylesterase 1; Q9Y570; recombinant PME-1, FP-Rh probe fluorescence polarization; inhibition, % at 5.9 µM; 0.53% of 320,000 active; AID 2130;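 active = inhibition above the campaign mean of all compounds plus 3 SD, cut at about 26% in these data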;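 also: competitive labeling of PME-1 active site by serine hydrolase directed probe; 0% = PME-1 with DMSO and 100% = wells lacking PME-1 enzyme; inhibitors block probe labeling so polarization falls and inhibition rises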
Target sequence (Q9Y570 whole entry, looked up): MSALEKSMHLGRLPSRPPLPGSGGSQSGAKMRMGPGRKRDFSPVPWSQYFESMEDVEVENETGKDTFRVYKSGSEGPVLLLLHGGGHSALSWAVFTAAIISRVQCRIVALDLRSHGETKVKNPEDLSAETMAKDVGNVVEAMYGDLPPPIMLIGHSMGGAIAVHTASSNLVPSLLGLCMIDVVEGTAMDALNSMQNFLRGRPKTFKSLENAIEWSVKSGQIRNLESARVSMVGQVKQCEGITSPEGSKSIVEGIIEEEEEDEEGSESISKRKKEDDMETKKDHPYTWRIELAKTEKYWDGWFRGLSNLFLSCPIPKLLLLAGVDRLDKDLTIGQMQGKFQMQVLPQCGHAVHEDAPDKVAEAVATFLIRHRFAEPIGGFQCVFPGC
PAD4 inh = PAD4 (human) enzyme inhibition | Q9UM07 | recombinant PAD4, RCA probe fluorescence polarization | inhibition, % at 6.36 µM | 0.41% of 330,000 active;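 active = percent inhibition above a cutoff equal to the mean of all tested compounds plus 3 SD, cut at about 15% in these data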;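 also: 0% = PAD4 with RCA probe and DMSO and 100% = probe without PAD4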
GSTO1 inh = counter-screen for RBBP9 inhibitors: inhibitors of human GSTO1; 1.1% of 300,000 active; inhibition, % at 5.96 µM; P78417; recombinant GSTO1, activity-based probe fluorescence polarization;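 active = inhibition above the campaign mean inhibition plus 3 SD, cut at about 35% in these data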;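 also: 0% = GSTO1-1 with DMSO and 100% = wells lacking GSTO1-1 enzyme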
Target sequence (P78417 whole entry, looked up): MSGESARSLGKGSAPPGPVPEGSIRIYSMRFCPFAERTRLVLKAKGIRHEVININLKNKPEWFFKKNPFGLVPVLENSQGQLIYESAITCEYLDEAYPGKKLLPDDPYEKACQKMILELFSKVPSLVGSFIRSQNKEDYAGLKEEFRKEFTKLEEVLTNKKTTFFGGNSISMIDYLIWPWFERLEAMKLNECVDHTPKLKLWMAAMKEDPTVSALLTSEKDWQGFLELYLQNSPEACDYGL
Fam108B counter = blocks mouse Fam108B hydrolase in RBBP9 counter-screen; recombinant Fam108B, FP-Rh probe fluorescence polarization; inhibition, % at 9.51 µM; 0.33% of 300,000 active;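 active = inhibition above the screen mean inhibition plus 3 SD, computed separately per campaign, cut at about 18% in these data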;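 also: inhibitors lower polarization as less probe binds the enzyme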
PAD4 confirm = PAD4 (human) inhibition, confirmed. shares compounds with PAD4 inh. recombinant PAD4, RCA probe fluorescence polarization. inhibition, % at 6.36 µM. 28% of 1,200 active. AID 488796;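 active = mean inhibition across replicates above the hit cutoff set by the earlier primary screen, cut at about 15% in these data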;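 also: inhibitors block active-site labeling by the probe so polarization falls; 0% = PAD4 with probe and DMSO and 100% = probe without PAD4 enzyme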
Numbers without * were called inactive; x = no result given; ! = a repeat was not active. Shown are actives, neighbours in structure and some others; about 1.8% of the full set was active somewhere.

SMILES | LYPLA1 counter | LYPLA2 inh | PME-1 primary | PAD4 inh | GSTO1 inh | Fam108B counter | PAD4 confirm
Cc1ccc(NC(=O)CCNS(=O)(=O)c2ccc3[nH]c(=O)oc3c2)cc1F | 1 | 6 | 1 | 21* | -1 | 0 | 4
CN1CCN(S(=O)(=O)c2cccc(C(=O)Nc3sc4c(c3-c3nc5ccccc5[nH]3)CCCC4)c2)CC1 | -11 | -10 | 10 | 19* | 33 | 14 | 2
Cc1nnc(N/N=C/c2ccccc2F)n1N | -4 | -7 | 3 | 31* | 6 | -1 | 10
CS(=O)(=O)c1ccc(N)c(SSc2cc(S(C)(=O)=O)ccc2N)c1 | 1 | 0 | 2 | 45* | 18 | 3 | 52*
Cc1[nH]n(-c2ccccc2)c(=O)c1C(c1ccccc1[N+](=O)[O-])C(C#N)C#N (centres undefined) | 0 | 2 | 2 | 22* | 8 | 5 | 2
Cc1cccc2c1N(C(=O)c1ccco1)C(C)(C)c1ssc(=S)c1-2 | 0 | -2 | 5 | 15* | -5 | 1 | 15
Cc1cc(Cl)ccc1OCC(=O)OCC(=O)NC1CCS(=O)(=O)C1 (centres undefined) | 1 | 0 | 1 | 1 | x | x | x
COc1cc(/C=C2/SC(=O)NC2=O)ccc1Oc1ccc([N+](=O)[O-])cc1[N+](=O)[O-] | -3 | 22 | 15 | 4 | 10 | 2 | x
Oc1ccccc1CNc1cccc2cccnc12 | -1 | 12 | 3 | 35* | 33 | 8 | -4
Cc1cc2c(c(=O)o1)C(c1ccc([N+](=O)[O-])o1)C(C#N)=C(N)O2 (centres undefined) | 7 | 10 | 12 | 27* | 23 | 6 | 2
CCCCC1=CC2=C(c3ccco3)C(=O)C(C)(OC(=O)c3ccc(OC)cc3)C(=O)C2=CN1CCc1ccccn1 (centres undefined) | 0 | 1 | 3 | 28* | 6 | 10 | 7
COc1ccc(Nc2nc(-c3cccs3)nc3ccccc23)cc1S(=O)(=O)N1CCOCC1 | -38 | -68 | -42 | -3 | -108 | -11 | x
COc1ccc(/C=N/Nc2nnc(C)n2N)cc1OC | 3 | -4 | 1 | 25* | 34 | 0 | 5
CCN1CCN(C2=C(NS(=O)(=O)c3ccc(C)cc3)C(=O)c3ccccc3C2=O)CC1 | 6 | 4 | 5 | -13 | 30 | 0 | x
Cc1ccc([N+](=O)[O-])cc1NC(=O)CSc1nncc2ccccc12 | -5 | -3 | 5 | -1 | 14 | 0 | x
O=C(c1c(F)c(F)c(F)c(F)c1F)N1CCN(Cc2ccc3c(c2)OCO3)CC1 | -1 | -1 | -4 | 2 | 8 | 1 | x
CCCCCC(=O)Nc1ccc(C(=O)CN2C(=O)NC3(CCCCCC3)C2=O)cc1 | -3 | -4 | -3 | 0 | 6 | 1 | x
FC(F)Oc1ccc(-c2csc(NNC3=NCCCCC3)n2)cc1 | 0 | -2 | 3 | 19* | 15 | 4 | 4
Cc1cc(C)nc(SCC(=O)NC2=NN=C(c3ccc(Br)cc3)CS2)n1 | -2 | 0 | 4 | 38* | -9 | -2 | 21*
O=C1C(Br)=Cc2cccc3cccc1c23 | 5 | 4 | 9 | 91* | 6 | 9 | 62*
Cc1ccc2[nH]c(O)c(N=Nc3nc4ccccc4s3)c2c1 | -3 | -4 | 9 | 3 | 8 | 7 | x
COC(=O)c1c(NC(=O)c2ccco2)sc(C(=O)N(C)C)c1C | -3 | -12 | -8 | 19* | 11 | 0 | 16*
O=C(Nc1ccc(S(=O)(=O)Nc2ncccn2)cc1)c1ccc2ncsc2c1 | -3 | 1 | -7 | 18* | -6 | -4 | 10
CCOC(=O)c1ccc(NC(=O)C(C)N2C(=O)c3ccccc3C2=O)cc1 (centres undefined) | 1 | 1 | -2 | -1 | 1 | -6 | x
C=CCC(CC=C)(NC(=O)c1ccccc1)c1ccccc1 | -1 | 7 | 0 | -1 | 7 | 2 | x
SMILES | LYPLA1 counter | LYPLA2 inh | PME-1 primary | PAD4 inh | GSTO1 inh | Fam108B counter | PAD4 confirm
Cc1nc(C(C)NC(=O)c2cc(COc3ccc(C)c(C)c3)on2)c(C)s1 (centres undefined) | -1 | -1 | 1 | -1 | 2 | 1 | x
Cc1ccc2nc(/C(C#N)=C/c3ccccc3C(=O)O)[nH]c2c1 | -4 | -6 | 1 | -8 | -3 | -2 | x
Cc1ccc(N=C2NC(=O)CS2)c(C)c1 | 6 | 14 | -4 | 0 | 9 | -1 | x
CC1=NN(c2ccccc2)C(=O)/C1=C\c1ccc(Br)s1 | -4 | 0 | 4 | 16* | 16 | 8 | -2
CC(=O)c1ccc(NC(=S)Nc2ccc(N3CCOCC3)cc2)cc1 | -1 | 0 | 3 | 20* | 24 | 4 | 2
CCC(CC)C1C(C#N)=C(N)Oc2cc(C)oc(=O)c21 (centres undefined) | -3 | -5 | -2 | -5 | -2 | 4 | x
Cc1cccc2c1N(C(=O)CN1C(=O)c3ccccc3C1=O)C(C)(C)c1ssc(=S)c1-2 | 0 | 0 | 8 | 27* | 5 | 2 | 40*
CCOc1ccc(NC(=O)C2C(c3ccccc3)C2(Cl)Cl)cc1 (centres undefined) | -4 | -6 | 0 | 2 | -1 | 0 | x
O=C(COc1cc2oc(=O)c3c(c2cc1Cl)CCC3)NCCCn1ccnc1 | 1 | 7 | -1 | -2 | -1 | 1 | x
COCCn1cnc2c1c(=O)n(Cc1ccc(C#N)cc1)c(=O)n2Cc1ccccc1 | 6 | 3 | 0 | 20* | 9 | 3 | 2
CC(=O)Nc1ccc(N/C(C)=C/C(=O)c2cccnc2)cc1 | 6 | 1 | 1 | 22* | 0 | -7 | 3
Cc1ccc(C(=O)NCC(=O)OCC(=O)NC2CCS(=O)(=O)C2)cc1C (centres undefined) | 2 | 6 | -3 | 35* | 0 | 6 | 4
Fc1ccc(Cn2c(SCc3ccc(F)c(C(F)(F)F)c3)nnc2C(F)(F)F)cc1 | -3 | 2 | -1 | 23* | 6 | 7 | -3
C#CCOCCOCCOCCNc1nc(N2CCN(C(=O)[C@H](CCC(=O)O)n3cc(C(N)[C@H](C)CC)nn3)CC2)nc(N2CCN(C(=O)[C@H](Cc3cc4ccccc4[nH]3)n3cc(C(N)[C@H](C)CC)nn3)CC2)n1 (some centres undefined) | 0 | 2 | -2 | 27* | 4 | 3 | 10
CCCCOC(=O)CSC1=C(C#N)C(c2ccccc2OCC)C(C#N)C(=O)N1 (centres undefined) | -4 | -3 | 3 | -1 | 10 | 6 | x
Cc1ccc(S(=O)(=O)N2CCN(C(=O)c3ccc([N+](=O)[O-])cc3)C2)cc1 | 7 | 6 | 0 | -1 | 3 | 2 | x
COC(=O)[C@]1(Cc2ccccc2)N[C@H](CN(C)C(=O)c2ccc(F)cc2)[C@@H]2C(=O)N(C)C(=O)[C@@H]21 | x | x | x | -3 | x | x | x
O=c1cc(-c2ccccc2)[nH]n1-c1nc2ccccc2[nH]1 | -6 | -6 | 6 | -2 | -9 | 9 | x
CCOc1ccc(S(=O)(=O)Nc2cccc(C(=O)NCC(C)(C)N3CCOCC3)c2)cc1 | 4 | 8 | 4 | 3 | 4 | -1 | x
CCSc1nc2ccccc2[nH]1 | -3 | -3 | -2 | 17*! | -2 | -1 | 6
COc1ccc(NC(=O)CSc2nc(C)c3c(c2C#N)CCCC3)cc1 | 3 | 13 | 2 | -2 | -1 | 0 | x

Bioassay records deposited in PubChem by The Scripps Research Institute Molecular Screening Center.
